# Data: PubChem BioAssay AID463173 (ICCB-Longwood Screening Facility, Harvard Medical School, 2010)
# In all, about 52,000 compounds went through this assay and about 4,300 (8.3%) were called active. The sample as a whole holds a higher share of actives than the screen did. A number with no mark means an inactive call. Rule as the data show it: active = survival mostly below about 52% (no sharp cut-off); inactive = mostly above about 56%.
# Test system: DeltatarO mutant
# Test: growth inhibition of S. aureus wild type versus tarO mutant, primary screen, teichoic acid synthesis inhibitors, RN4220, OD600 (AID 463173)
# Details: OD600, 18 h, hits give low values, screened at 18.75 µg/mL (by protocol)
row,SMILES,survival
1,Cc1ccc(-c2noc(CSc3nnc(C)n3-c3ccc(C)c(C)c3)n2)cc1,75%
2,Clc1ccc2c(c1)NC(c1ccncc1)=NC(c1cccs1)=N2,76%
3,COCCNc1c(-c2ccc(N)cc2)nc2ccc(C)cn12,65%
4,COc1ccc(N(C)C(=O)c2cc3c(s2)-c2c(C)cccc2OC3)c(OC)c1,-1% (active)
5,COCc1cc(C)nc2c1C(=O)NC(c1ccc(NC(C)=O)cc1)N2Cc1ccccc1 (stereo not given),74%
6,CN(C)S(=O)(=O)c1ccc(S(=O)(=O)N2CCN(C=O)CC2)cc1,105%
7,COc1ccc2[nH]c(=O)c(CN(Cc3ccco3)C(=S)NCc3ccco3)cc2c1,65% (active)
8,CC(C)CS(=O)(=O)c1oc(-c2ccc(F)cc2)nc1S(=O)(=O)c1ccccc1,-4% (active)
9,CC1=NN(C(=O)c2ccccc2)C(C)(O)C1(C)C (stereo not given),98%
10,Cc1cc(C)cc(OC(=O)c2cc(-c3ccc4c(c3)OCCO4)on2)c1,-2% (active)
11,Cc1ccc(NS(=O)(=O)c2ccc(-c3cc(C)no3)cc2)c(Br)c1,75%
12,CC(=O)Nc1ccccc1-c1nc2ccccc2n(CC(=O)Nc2cccc(C(F)(F)F)c2)c1=O,45% (active)
13,O=S(=O)(Nc1cccc(-c2ccc(N3CCCCCC3)nn2)c1)c1ccccc1,6% (active)
14,Cn1c(=O)n(C)c2cc(N3CCCCC3)c(NC(=O)Nc3ccc(Br)cc3)cc21,88%
15,COc1ccc(-c2cc(C(F)F)n3ncc(C(=O)Nc4cc(C)on4)c3n2)cc1,85%
16,Cc1ccc(OCc2cc(=O)n3c4c(sc3n2)CCCC4)cc1C,82%
17,COc1cccc(CNC(=O)C2CCC(CNS(=O)(=O)c3ccc(Br)s3)CC2)c1 (stereo not given),71%
18,O=c1[nH]c2ccc(NCc3ccc(-c4ccccc4)o3)cc2[nH]1,86%
19,COc1ccc(CCNC(=O)c2ccc(Cn3c(=O)c4ccccc4n(Cc4ccccc4Cl)c3=O)cc2)cc1OC,80%
20,CN(Cc1ccccc1)c1ccc(-c2nc(-c3ccco3)no2)cc1[N+](=O)[O-],52%
21,Cc1cc(Nc2ccc(C)c(Cl)c2)n2nc(-c3ccccc3)nc2n1,57%
22,COc1cccc(C(=O)N(Cc2ccc(N(C)C)cc2)Cc2ccco2)c1,69%

row,SMILES,survival
1,COc1ccc(-c2cc(C(F)F)n3ncc(C(=O)Nc4cc(OC)ccc4OC)c3n2)cc1,51% (active)
2,O=C(NCc1ccc2c(c1)CCN2C(=O)c1ccc(F)cc1)c1c(F)cccc1F,85%
3,CC(CC1C(C#N)=C(N)SC(N)=C1C#N)c1ccccc1 (stereo not given),51%
4,CCn1c(=O)c(C(=O)Nc2cc(OC)c(OC)c(OC)c2)nc2ccccc21,89%
5,COc1ccc(C(=O)NCCn2cc(SCc3cc(C)ccc3C)c3ccccc32)cc1,57%
6,CSc1ncc(C(=O)NCc2cccc(C)c2)c(-c2ccccc2)n1,55%
7,Cc1ccc(S(=O)(=O)c2cn(CC(=O)Nc3ccc(Cl)cc3)c3ccc(F)cc3c2=O)cc1C,53%
8,COc1ccc(NC(=O)Cn2nc(SC)c(S(=O)(=O)c3ccc(C)cc3)c2N)cc1OC,25% (active)
9,Cc1ccc(NC(=O)Nc2ccc3snnc3c2)cc1C,66%
10,CCOC(=O)c1[nH]cnc1C(=O)Nc1ccc(F)cc1,64%
11,CCOc1ccccc1NC(=O)CN(CCc1ccccc1)S(=O)(=O)c1ccc(C)cc1,106%
12,CCOC(=O)c1ccc(NC(=O)c2nc(SC(C)C)ncc2Cl)cc1,107%
13,CCOc1ccc(-c2cn3c(n2)sc2cc(C(=O)NCCc4ccc(OC)cc4OC)ccc23)cc1,40% (active)
14,COc1ccc(CN2CCc3c(c(=O)n4ncc(C(=O)N5CCN(c6ccccc6OC)CC5)c4n3C)C2)cc1,89%
15,COC(=O)c1ccccc1NC(=O)Cn1nc(C(F)(F)F)c2c1CCCC2,5% (active)
16,Cc1ccc(-n2nc(C(=O)N3CCN(c4cc(Cl)ccc4C)CC3)c(=O)n(C)c2=O)cc1,116%
17,Cc1nnsc1C(=O)Oc1ccc(C#N)cc1,89%
18,Cc1ccc(N2CC(NC(=O)c3cc4ccccc4o3)CC2=O)cc1 (stereo not given),99%
19,COc1cccc(CNC(=O)C(Cc2ccccc2)NS(=O)(=O)c2ccc3c(c2)CCN3C(C)=O)c1 (stereo not given),70%
20,COc1ccc(CNC(=O)c2cnn(-c3ccc(F)cc3)c2-n2cccc2)cc1,89%
21,COc1ccc(NS(=O)(=O)c2ccc3nc(-c4ccccc4)[nH]c3c2)cc1,72%
22,CCOc1ccc(CN2C(=O)c3ccccc3C2C(=O)NCCc2ccc(OC)c(OC)c2)cc1 (stereo not given),88%

row,SMILES,survival
1,CC(CCc1ccccc1)NC(=O)CSc1n[nH]c(-c2ccc(F)cc2)n1 (stereo not given),126%
2,COc1cccc(C(=O)Nc2nc3nc(C)c(Cc4ccccc4)c(=O)n3[nH]2)c1,104%
3,CCOC(=O)c1ccc(NC(=O)C2Cc3ccccc3CN2S(=O)(=O)c2ccc(Cl)cc2)cc1 (stereo not given),53%
4,CC1=C(C(=O)Nc2ccc(C)cc2C)C(c2ccc(Br)cc2)n2ncc(C(=O)Nc3cccc(C)c3)c2N1 (stereo not given),128%
5,COc1ccc(C(CC(=O)NCc2ccccc2Cl)N2Cc3ccccc3C2=O)cc1OC (stereo not given),80%
6,Cc1cccc(NC(=O)Cn2nc(N3CCN(c4ccccc4)CC3)ccc2=O)c1C,87%
7,Cc1ccc(NC(=O)Cn2nnc(C(=O)NCCc3ccccc3)c2N)cc1Cl,105%
8,Cc1ccc(Nc2c(-c3c[nH]c4ccccc34)nc3cc(C)ccn23)cc1,80% (active)
9,Cc1c(NC(=O)c2ccc(-c3ccc(F)cc3)o2)cccc1-c1nc2ncccc2o1,55%
10,N#Cc1c(-n2ncnc2-c2ccc(Br)cc2)sc2c1CCCCC2,2% (active)
11,CCOc1ccc(CNC(=O)c2sc3nc(C)cc(C)c3c2-n2cccc2)cc1,75%
12,CCc1cccc(-n2nnc(-c3nsc(NC(=O)c4cccs4)n3)c2C)c1,-5% (active)
13,C/C(=N\NC(N)N)C1CCCCCCCCCCC1,0% (active)
14,CCc1ccc(-n2nc(CO)c(C(=O)NCCCCc3ccccc3)n2)cc1,47%
15,O=C(CSc1nnc(NC(=O)Nc2ccccc2)s1)Nc1cccc(F)c1,73%
16,COc1ccc(OCC(=O)N(Cc2cccs2)c2ccc(OC)cc2)cc1,66%
17,Cc1cccc(-c2nc(CCNC(=O)c3ccco3)cs2)c1,-5% (active)
18,O=C(C1CCCCC1)N(Cc1cccnc1)c1nc2c(F)cc(F)cc2s1,88%
19,CCN(C(=O)Cn1c(SCC(=O)NCc2ccccc2)nc2ccccc21)c1cccc(C)c1,65%
20,CC(=O)c1cccc(Nc2c3c(nc4nc(-c5cccs5)nn24)CCCC3)c1,95%
21,Cc1ccc(C(C)C)c(OCC(=O)Nc2ccc(-c3nc4ncccc4o3)cc2C)c1,54%
